ChEMBL document CHEMBL3988442, “University of Dundee, Small-Polar-MMV Screening Library” (2021)
Hit rate of the full screen: of about 48,000 compounds, about 13,000 (27%) showed an effect of 50% or more. This is one part of the list.

Tested on: Wolbachia pipientis
Assay: Anti-Wolbachia Cell-Based Screen
Type: functional
Design: scale not given: in the data most compounds retested in dose-response had high values
Details: 5 µM

SMILES	Percent Effect
COc1ccccc1CNC(Cn1cncn1)c1ccccc1 (stereo not given)	-4.346%
O=C(C1=CCCC1)N1C[C@H]2CCC[C@@]2(COCc2ccncc2)C1.O=C(O)C(F)(F)F	12.49%
N#Cc1cccc(CNCCC(=O)N2CCc3sccc3C2)c1	-10.34%
CN1Cc2[nH]nc(COCC3CC3)c2C1.O=C(O)C(F)(F)F.O=C(O)C(F)(F)F	-7.545%
CCN1C(=O)C2(CCOCC2)c2cc(NC(=O)c3cccn3C)ccc21	0.2171%
CNc1nc(CN2C[C@@H](NC(C)=O)[C@H](c3ccc(C)o3)C2)cs1	0.1699%
CC(C)NC(=O)NCc1cc(-c2ccco2)n(CC(F)(F)F)n1	112.4%
Cc1nn(C)c(C)c1C1COCCN1C(=O)c1cc(F)ccc1F (stereo not given)	96.87%
Cc1cc(C(C)NC(=O)c2ccc(O)nc2)c(C)o1 (stereo not given)	2.609%
Cc1cn2nc(N3CCCC3C(=O)N3CCSCC3)sc2n1 (stereo not given)	-34.07%
O=C(O)C(F)(F)F.O=C(c1cnccn1)N1CCN2C[C@H](OCc3ccccc3F)C[C@H]2C1	4.203%
CCn1ccnc1CN1CCN(c2ccc3nnc(C)n3n2)CC1	-14.29%
COCCN1CCO[C@@H]2CN(C(=O)Cc3cccc(F)c3)CC[C@@H]2C1.O=C(O)C(F)(F)F	6.529%
CC(=O)c1ccc(Cl)c(Cl)c1OCC(=O)NC(C)C	-9.893%
COC(=O)c1ccc(N2CCC(N(C)c3ccccc3)CC2)nn1	-3.944%
Cc1cnn(CC2CN(c3ccc(C#N)cn3)CCO2)c1 (stereo not given)	117.6%
COc1ccc(CNC(=O)c2ccc(Cl)cc2F)cc1C(=O)O	25.37%
CCCC1CCCN(C(=O)Nc2ccnc(C(=O)N(C)C)c2)CC1 (stereo not given)	-1.886%
Cc1ccc(NCCCNc2nccc(-c3cn(C)nc3C)n2)nc1	4.133%
COc1cc(C(=O)NCCc2ccc(Cl)cc2)on1	-4.303%
CS(=O)(=O)CCCC(=O)Nc1cc(-c2cccc(F)c2F)n[nH]1	87.07%
CN(C)CCN(C)c1ccc(-c2nc(COc3ccccc3)no2)cn1	-2.014%
CCSc1ccc(C(=O)N2CCCCC2C(=O)NC(C)(C)C)cn1 (stereo not given)	116.3%
Cn1cc(CN2C[C@H]3CCC[C@@]3(COCC3CC3)C2)cn1.O=C(O)C(F)(F)F	101.6%

SMILES	Percent Effect
CNc1nc(C)c(C(=O)N2CCCCC2CCc2ccccc2)s1 (stereo not given)	-0.1409%
COc1ccccc1OCCNS(=O)(=O)N1CCOCC1	86%
Cn1ncc2c(N[C@H]3CC[C@@H](N)CC3)nc(C(C)(C)C)nc21	-50.36%
Cc1ccc(-c2nccn2-c2ccc(OC3CCN(C)CC3)cc2)o1	109.9%
COc1ccc(-c2cc(CNc3ncnc4c3CCNCC4)no2)cc1	113.1%
COc1ccccc1C(=O)N1CC(=O)N(CC2CC2)CC(O)C1 (stereo not given)	108.3%
CCC(C)(C)NC(=O)COC(=O)c1cc(C)ccc1NC(=O)N(C)C	-1.36%
CNC(=O)[C@@H]1C[C@@H](n2cc(-c3ccc(Cl)cc3)nn2)CN1	111.1%
CS(=O)(=O)CCSCc1cccc2cccnc12	-12.23%
CC(C)n1cc(CN2CCCN(C(=O)C(C)n3cncn3)CC2)cn1 (stereo not given)	115.2%
OCC(CO)N1CCC(c2nccnc2Nc2cnccn2)CC1	132.8%
N#Cc1ccc(S(=O)(=O)NC(=O)c2ccc3c(c2)COC3)cc1	-13.21%
CCC(CC)c1cc(CNC(=O)N2CCCC(C(=O)NC)C2)on1 (stereo not given)	-0.3036%
CCOCc1ncn2c1CN(S(=O)(=O)c1ccc(OC)cc1)CC2	3.877%
CN(C)C[C@@H]1CN(C(=O)c2cc(-c3ccccc3)n[nH]2)C[C@@H]1CO	104.8%
COc1ccccc1S(=O)(=O)NCC(c1cccn1C)N(C)C (stereo not given)	1.51%
Cc1sc(-n2cnnn2)c(C(=O)NC(C)C)c1C	78.35%
N[C@H]1CN(Cc2cnc(N3CCCC3)nc2)C[C@@H]1C1CC1	-16.17%
O=C(NS(=O)(=O)Cc1ccc(F)cc1)C1CCOc2ccccc21 (stereo not given)	-4.826%
Cc1ccc2c(c1)OCCCC2NCc1nccn1Cc1ccccc1 (stereo not given)	-22%
CCN(C(=O)c1cccc2c1OCO2)c1ccc(Br)cn1	-0.9868%
CC(C)c1ccc(C(CN)N2CCc3sccc3C2)cc1 (stereo not given)	134.3%
Cc1cnn(CCCNC(=O)C2CCCCN2Cc2ccncc2)c1 (stereo not given)	-11.5%
Cc1[nH]c(-c2ccccc2)nc1C(=O)N1CC[C@H](CO)[C@@H](O)C1	5.886%

SMILES	Percent Effect
CCC1CN(CCNS(C)(=O)=O)c2ccccc2O1 (stereo not given)	-11.22%
CCCn1nc2c(cc1=O)CN(Cc1c(C)noc1C)CC2	-3.39%
COc1ncc(C2CC(=O)NCc3nc4ccccn4c32)cn1 (stereo not given)	2.979%
CN(CCN1CCCC1)c1nccc(N2CCN[C@H]3CS(=O)(=O)C[C@H]32)n1	-5.82%
COC(=O)[C@H](CSC)Nc1nc(C2CCCC2)nc2c1cnn2C	-6.594%
CN(C)CC1CSCCCN1C(=O)c1ccc(-c2ccccc2)cc1 (stereo not given)	105.9%
COc1ccc(OC)c(S(=O)(=O)NC(=O)C(C)OC)c1 (stereo not given)	1.842%
COCCCC1CCCCN1Cc1cn2cc(C)ccc2n1 (stereo not given)	95.19%
Cn1cc(CN2CCc3ncnc(N4CCOCC4)c3CC2)cn1.O=C(O)C(F)(F)F.O=C(O)C(F)(F)F.O=C(O)C(F)(F)F	-9.324%
OC1(CN2CCCC2)COCCN(c2ncnc3[nH]ccc23)C1 (stereo not given)	7.822%
Cc1csc2c(=O)n(CCN3CCC(c4ccccc4)CC3)cnc12	21.54%
CC(C)C(=O)NC1COC2(CCN(C(=O)c3cccnc3)CC2)C1 (stereo not given)	16.59%
Cn1cnn(CC(=O)NCc2ccccc2F)c1=O	-8.996%
O=C1COC2(CCN(Cc3ccncc3)CC2)CN1CC1CC1	-5.616%
COc1c(C2CCCN2c2ncnc3c2cnn3C)c(C)nn1C (stereo not given)	-11.95%
COCCN1CCN(C(=O)C(c2cccc(F)c2)N(C)C)CC1 (stereo not given)	-2.953%
CC(=O)c1cccc(NC(=O)NCCOCC2CC2)c1	4.489%
Cc1cc(CC(=O)N(C)Cc2cccc(OC(C)C)c2)n[nH]1	0.9226%
Cc1occc1C(=O)N1CCC[C@]2(C[C@@H](OCc3ccncc3)CO2)C1.O=C(O)C(F)(F)F	-11.73%
Cc1nc(COc2ccc(OC(C)C(N)=O)cc2)oc1C (stereo not given)	1.86%
CC(C)N1CCC(CC(=O)N2CCC(C(O)c3nccn3C)CC2)CC1 (stereo not given)	112.6%
Cc1nc(CN2CCN(CC(=O)Nc3c(C)cccc3C)CC2)no1	0.7695%
